Inconclusive results are not listed. Activity calls are given as the source filed them. Calls come from the whole dose curve; as a rule, active = well fitted cell-killing curve with a large enough effect; inconclusive = small, poorly fitted or top-dose-only effect, or effect the other way; inactive = no such curve, though single readings can be large or run the other way.
experiment: Quantitative High-Throughput drug screen in 47 multiple myeloma cell lines against the NCATS MIPE library collection: PCM6_Riken cell viability assay (AID 1919870); settings: CellTiter-Glo ATP, 48 h; series mostly up to 45.8 µM; note: nearly all actives have a fitted effect of over 30% in size
Excerpt: PI: Beverly A. Mock Ph.D.
Laboratory of Cancer Biology and Genetics,
Center for Cancer Research, National Cancer Institute,
National Institute of Health, Bethesda, Maryland
Drug resistance and disease progression are common in multiple myeloma (MM) patients, underscoring the need for new therapeutic combinations. […] We hypothesized that effective combinations would reduce MYC expression and enhance p16 activity. […] These preclinical data identify potentially useful drug combinations for evaluation in drug-resistant MM and reveal potential mechanisms of combined drug sensitivity.
Described herein is the primary MIPE qHTS used to cherrypick compounds. Validated compounds were then further tested for potential synergistic activiy.
[1] Peat TJ, Gaikwad SM, Dubois W, Gyabaah-Kessie N, Zhang S, Gorjifard S, Phyo Z, Andres M, Hughitt VK, Simpson RM, Miller MA, Girvin AT, Taylor A, Williams D, D'Antonio N, Zhang Y, Rajagopalan A, Flietner E, Wilson K, Zhang X, Shinn P, Klumpp-Thomas C, McKnight C, Itkin Z, Chen L, Kazandijian D, Zhang J, Michalowski AM, Simmons JK, Keats J, Thomas CJ, Mock BA. Drug combinations identified by high-throughput screening promote cell cycle transition and upregulate Smad pathways in myeloma. Cancer Lett. 2023 Aug 1;568:216284. doi: 10.1016/j.canlet.2023.216284. Epub 2023 Jun 24. PMID: 37356470; PMCID: PMC10408729.
SEQUENCE No. (e.g., 1, 2, 3, etc.); […] (e.g., Cells, Incubation, Reagent, etc.); VALUE and DESCRIPTION.
1; Cells; 5 uL; white, solid bottom 1536-well Greiner assay plate.
2; Compounds; 23 nL; Kalypsis pin tool (Wako USA) equipped with a 1536-well pin head to transfer to the assay plates.
3; Incubation; 48 hours; 37C incubation.
4; Reagent;5uL; CellTiter Glo (Promega).
5; Detector; 425V; Luminescence; Viewlux PerkinElmer.
NOTES (numbers refer to Sequence numbers above)
1. The cell-based screening methods employed in this study were like those previously published. Briefly, the corresponding myeloma cell lines were screened in 1,536-well plates with 500 cells, 5-uL per well for inhibition of cell viability (assessed by measuring ATP levels with CellTiterGlo).
2. NCATS MIPE 4.0 library of approved and investigational drugs were added using the Kalypsis pin tool. Wells treated with DMSO only for 100% viability and media only for 0% viability were used as controls.
3. The assay plates were covered and incubated for 48 hours in a 37C, 5% CO2 incubator with controlled humidity.
4. After 48 hours, CellTilter-GloTM luminescent substrate mix (Promega) reagent was added to the assay plate and plates we incubated for 5 min at room temperature.
5. Signal was measured as median relative luminescence units on a ViewLux (PerkinElmer) multiplate reader.
[1] Heske CM, Davis MI, Baumgart JT, Wilson K, Gormally MV, Chen L, Zhang X, Ceribelli M, Duveau DY, Guha R, Ferrer M, Arnaldez FI, Ji J, Tran HL, Zhang Y, Mendoza A, Helman LJ, Thomas CJ. Matrix Screen Identifies Synergistic Combination of PARP Inhibitors and Nicotinamide Phosphoribosyltransferase (NAMPT) Inhibitors in Ewing Sarcoma. Clin Cancer Res. 2017 Dec 1;23(23):7301-7311. doi: 10.1158/1078-0432.CCR-17-1121. Epub 2017 Sep 12. PMID: 28899971; PMCID: PMC6636827.
Potency is the fitted concentration of half-maximal effect.

SMILES	Potency
CCn1nnc2c(N3CCOCC3)nc(-c3ccc(NC(=O)Nc4ccc(C(=O)N5CCN(C)CC5)cc4)cc3)nc21	33.2 nM (active)
CNC(=O)c1cc(Oc2ccc(NC(=O)Nc3cc(C(C)(C)C)nn3-c3ccc4ncccc4c3)c(F)c2)ccn1	2640 nM (active)
COc1ccc(C=Cc2cc(OC)c(OC)c(OC)c2)cc1O	inactive
CCS(=O)(=O)c1cccc(-c2cc(C(=O)NC3CCN(C)CC3)c(C)c3[nH]c4ncc(C)cc4c23)c1	1660 nM (active)
CCc1c2c(nc3ccc(O)cc13)-c1cc3c(c(=O)n1C2)COC(=O)[C@]3(O)CC	296 nM (active)
CC(C)CC(=O)Nc1n[nH]c2c1CN(C(=O)C1CCN(C)CC1)C2(C)C	743 nM (active)
COC(=O)Nc1nc2ccc(C(=O)c3ccc(F)cc3)cc2[nH]1	743 nM (active)
CC(=O)OCCN1C(=O)c2c(C)nc3ccc(S(=O)(=O)N4CCOCC4)cc3c2C1=O	inactive
COc1cc2c(NC3CCN(C(C)C)CC3)nc(C3CCCCC3)nc2cc1OCCCN1CCCC1	3320 nM (active)
O=C(C=Cc1cccnc1)NCCCCC1CCN(C(=O)c2ccccc2)CC1	26.4 nM (active)
CC=C1NC(=O)[C@H]2CSSCCC=C[C@H](CC(=O)N[C@H](C(C)C)C(=O)N2)OC(=O)[C@H](C(C)C)NC1=O	1 nM (active)
CC(C)c1nn(-c2c(Cl)cccc2Cl)c2nc(Cc3ccc(OCCO)cc3)[nH]c(=O)c12	46.9 nM (active)
COc1cc2c(cc1-c1c(C)noc1C)ncc1[nH]c(=O)n([C@H](C)c3ccccn3)c12	6620 nM (active)
CC(C)[C@H](C(=O)Nc1ccc(C(=O)NO)cc1)c1ccccc1	935 nM (active)
CC=CC1=C(C(=O)O)N2C(=O)[C@H](NC(=O)[C@H](N)c3ccc(O)cc3)[C@@H]2SC1	inactive
CNC(=O)c1ccc(N2C(=S)N(c3cnc(C#N)c(C(F)(F)F)c3)C(=O)C23CCC3)cc1F	833 nM (active)
Cc1cnc(Nc2ccc(F)cc2Cl)nc1-c1c[nH]c(C(=O)N[C@H](CO)c2cccc(Cl)c2)c1	18700 nM (active)
COc1cc(OC2CCN(C)CC2)ccc1Nc1ncc2c(n1)n(C1CCCC1)c(=O)n2C	10500 nM (active)
O=C(O)Cn1nnc(-c2cc(N3CCC(Oc4cc(F)ccc4Br)CC3)no2)n1	inactive
COC(=O)Nc1ccc(-c2nc(N3CCOCC3)c3cnn(C4CCN(Cc5cccnc5)CC4)c3n2)cc1	526 nM (active)

SMILES	Potency
O=C1CCC[C@@H]2[C@H]3CCC[N+]4([O-])CCC[C@@H](CN12)[C@@H]34 (stereo not given in full)	inactive
OCc1ccc(-c2ccc(-c3ccc(CO)s3)o2)s1	7430 nM (active)
CN(c1ncccc1CNc1nc(Nc2ccc3c(c2)CC(=O)N3)ncc1C(F)(F)F)S(C)(=O)=O	2350 nM (active)
Cc1[nH]nc2ccc(-c3cncc(OC[C@@H](N)Cc4ccccc4)c3)cc12	526 nM (active)
C=CC(=O)Nc1cc2c(Nc3ccc(F)c(Cl)c3)ncnc2cc1C#CC(C)(C)N1CCN(C)CC1	662 nM (active)
C#Cc1cccc(Nc2ncnc3cc(OC)c(OCCCCCCC(=O)NO)cc23)c1	187 nM (active)
CNc1nccc(-c2cccnc2Oc2cc(C(=O)Nc3cccc(C(F)(F)F)c3)ccc2C)n1	4180 nM (active)
Nc1cccc(-c2cc3c(Oc4cccc(O)c4)ncnc3[nH]2)c1	16600 nM (active)
CC(C)(O)c1cc2nc(-c3cnc(N)nc3)nc(N3CCOCC3)c2s1	743 nM (active)
CC(C)(C)c1cnc(CSc2cnc(NC(=O)C3CCNCC3)s2)o1	83.3 nM (active)
COc1cc2c(Nc3ccc(NC(=O)c4ccccc4)cc3)ncnc2cc1OCCCN1CCOCC1	16600 nM (active)
CN(C)CC=CC(=O)Nc1cc2c(Nc3ccc(F)c(Cl)c3)ncnc2cc1O[C@H]1CCOC1	1180 nM (active)
Cc1nc(Nc2n[nH]c3c2CN(C(=O)N[C@H](CN(C)C)c2ccccc2)C3(C)C)c2sccc2n1	1870 nM (active)
CCNC(=O)Nc1ccc2ncc(Nc3ccc(C)cc3)nc2n1	935 nM (active)
COc1cc2ncn(-c3cc(OCc4ccccc4C(F)(F)F)c(C(N)=O)s3)c2cc1OC	5900 nM (active)
O=C(CCCCCCNC(=O)c1cnc(N(c2ccccc2)c2ccccc2)nc1)NO	9350 nM (active)
Nc1ccccc1NC(=O)c1ccc(CNC(=O)OCc2cccnc2)cc1	1660 nM (active)
O=C(Cc1ccc(-c2ccc(OCCN3CCOCC3)cc2)cn1)NCc1ccccc1	26.4 nM (active)
C[C@@H]1COC(Nc2ccc3ncnc(Nc4ccc(OCc5nccs5)c(Cl)c4)c3c2)=N1	2960 nM (active)
CCCCOc1c(C(=O)c2c(F)cc(C)cc2F)cnc2n[nH]cc12	2640 nM (active)

Reference: PubChem BioAssay (NCATS)
